According to PubChem BioAssay (NCI):
About 83,000 compounds went through this panel and 20% of them were active in at least one assay; those are over-represented in the sample as a whole.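 In brief: 96-well plates, 48 h treatment, single concentration, percent growth endpoint.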 A number with no mark means an inactive call. The source made the active and inactive calls. The calls were made as follows: active = growth percent below 10; inactive = the rest.

How the values were obtained:
Assay in all cases: NCI-60 one-dose screen, 48 h (100 = growth as untreated, 0 = no growth, -100 = all killed)
Details in all cases: 10 µM unless noted
EKVX NSCLC = test system: EKVX NSCLC
SN12C renal = test system: SN12C renal
UO-31 renal = test system: UO-31 renal
TK-10 renal = test system: TK-10 renal
ACHN renal = test system: ACHN renal
CAKI-1 renal = test system: CAKI-1 renal
CCRF-CEM leukemia = test system: CCRF-CEM leukemia
MOLT-4 leukemia = test system: MOLT-4 leukemia
SR leukemia = test system: SR leukemia
RPMI-8226 leukemia = test system: RPMI-8226 leukemia
OVCAR-8 ovarian = test system: OVCAR-8 ovarian
OVCAR-5 ovarian = test system: OVCAR-5 ovarian
OVCAR-4 ovarian = test system: OVCAR-4 ovarian
SK-OV-3 ovarian = test system: SK-OV-3 ovarian
HS 578T breast = test system: HS 578T breast
NCI/ADR-RES ovarian = test system: NCI/ADR-RES ovarian
IGROV1 ovarian = test system: IGROV1 ovarian

Row | Compound | growth (EKVX NSCLC) | growth (SN12C renal) | growth (UO-31 renal) | growth (TK-10 renal) | growth (ACHN renal) | growth (CAKI-1 renal) | growth (CCRF-CEM leukemia) | growth (MOLT-4 leukemia) | growth (SR leukemia) | growth (RPMI-8226 leukemia) | growth (OVCAR-8 ovarian) | growth (OVCAR-5 ovarian) | growth (OVCAR-4 ovarian) | growth (SK-OV-3 ovarian) | growth (HS 578T breast) | growth (NCI/ADR-RES ovarian) | growth (IGROV1 ovarian)
1 | CN1CCN(Cc2ccc(NC(=O)c3cncc(C#Cc4cnn5cccnc45)c3)cc2C(F)(F)F)CC1 | 46.6% | 8.93% (active) | 22.3% | 32.8% | 11.2% | 21.6% | 2.51% (active) | 6.57% (active) | -16.3% (active) | 6.03% (active) | 13.5% | 26% | 27.9% | 28.3% | 27.2% | 26.5% | –
2 | CC1(COc2ccc3ncc(C#Cc4cncc(C(=O)Nc5cccc(C(F)(F)F)c5)c4)n3n2)COC1 | 101% | 61.9% | 58.2% | 128% | 72.4% | 81.7% | 88.4% | 84.9% | 56.5% | 92.7% | 81.4% | 81.7% | 82.1% | 96.9% | 53.6% | 80.3% | 62%
3 | COc1cc(OC)c(S(N)(=O)=O)cc1C(=O)/C=C/c1ccc(C)cc1 | 45.6% | 11.4% | 34.7% | 25.5% | 29.7% | 21.9% | 16.7% | 21.1% | 5.66% (active) | 18.5% | 31.7% | 13.4% | 53.1% | 37.6% | 21.3% | 37% | 25.3%
4 | CN1CCC(n2cc(Nc3ncc4c(=O)n(-c5c(Cl)cccc5Cl)cc(Br)c4n3)cn2)CC1 | 57.4% | 20.7% | 22.2% | 47% | – | 20% | 8.75% (active) | 13% | -21.4% (active) | 20.7% | 6.91% (active) | 43.5% | 33.8% | 32.7% | 45.1% | 34% | 15%
5 | COc1cc(OC)c(S(N)(=O)=O)cc1C(C)=O | 102% | 97.2% | 97.4% | 94.9% | 107% | 95.6% | 109% | – | – | 103% | 104% | 107% | 102% | 109% | 112% | 111% | 112%
6 | Nc1nc(-c2cccc([N+](=O)[O-])c2)c(N=Nc2ccc(Br)cc2)s1 | 8.7% (active) | -26.8% (active) | -80.3% (active) | -96.2% (active) | – | -87.9% (active) | – | 29.5% | 50.7% | 15% | -28.7% (active) | -12.1% (active) | -33.2% (active) | -83.7% (active) | 0.349% (active) | -21.7% (active) | -13.3% (active)
7 | CN1CCN(c2nc(-c3csc(-c4ccccc4)n3)cc3ccccc23)CC1 | – | 50.2% | 43.6% | 73.3% | – | 21.2% | 14.2% | 4.08% (active) | -20.7% (active) | 14.1% | 62.4% | 59.4% | 72.7% | 81.8% | 60.6% | 65.8% | 26.2%
8 | CCOC(=O)c1c(Nc2ccccc2)nn2c(-c3ccc(OC)cc3)ccnc12 | 99.6% | 93.5% | 85.7% | 100% | 83.8% | 78% | 74.1% | 82.5% | 76.7% | 75.1% | 94.3% | 90.9% | 98.7% | 101% | 79.7% | 88.1% | 101%
9 | CNCc1cccc2c1OCCCCCCC(C)(O)CC(C)(C)S(=O)(=O)c1ccc(cc1)-c1cnc(N)c(n1)C(=O)N2 (configuration not stated) | 62.7% | 16.6% | 23.7% | 65.4% | 10% (active) | 17.6% | 4.37% (active) | 2.61% (active) | -36.6% (active) | -41.9% (active) | 55.3% | 55.9% | 30.3% | 38.1% | 24.1% | 43.2% | 3.36% (active)
10 | COc1ccc(CCN2C(=O)CSC2=S)cc1 | 96% | 88.8% | 92% | 65.1% | 99.1% | 82.1% | 75.3% | 94.6% | – | 33.3% | 102% | 95.7% | 92.8% | 111% | 99.4% | 98.4% | 109%
11 | Cc1cc(C)c(N2C(=O)CC(Nc3ccc(Cl)cc3Cl)C2=O)c(C)c1 (configuration not stated) | 102% | 98.2% | 85.9% | 109% | 103% | 87.6% | 105% | 103% | – | 99.9% | 101% | 100% | 102% | 108% | 95.8% | 107% | 104%
12 | CC(O)c1cc2ccccc2c(=O)o1 (configuration not stated) | 102% | 101% | 89.9% | 105% | 102% | 91.5% | 1.19% (active) | 107% | 96.2% | 96.8% | 102% | 103% | 100% | 99.8% | 103% | – | –
13 | C[C@@H]1C[C@H]2C(=O)O[C@@H](C)C(NC(=O)[C@H](Cc3cc(F)cc(F)c3)NC(=O)Nc3ccc(Cl)cc3F)C(=O)N3CCC[C@H]3C(=O)N3CCCC[C@H]3C(=O)N[C@@H](CO)C(=O)N2C1 (some centres not stated) | 30.9% | 21.5% | 34.9% | 54.7% | 31.9% | 17.5% | 32.7% | – | 31.2% | 14.9% | 21.9% | 35.3% | 22.6% | 22.1% | 33.4% | 47.5% | –
14 | CC(C)(C)CC(C)(C)n1nnnc1C(Nc1nccs1)c1cc2cccc3ccc4cccc1c4c32 (configuration not stated) | 97.2% | 99.4% | 87.9% | 108% | – | 75.9% | 106% | 121% | 96.6% | 104% | 100% | 84.6% | 99.7% | 103% | 93.8% | 98% | 93.5%
15 | CNC(=O)c1cc(Oc2ccc3nc(NC(=O)c4cccc(OC(F)(F)F)c4)sc3c2)ccn1 | 79.6% | 78.7% | 95.7% | 101% | 75.2% | 73.9% | – | 73.3% | 58.3% | 71.7% | 81.7% | 95.3% | 56.5% | 88.4% | 69.6% | 67.3% | 90.3%
16 | Nc1nc(-c2cccc([N+](=O)[O-])c2)c(N=Nc2cccc([N+](=O)[O-])c2)s1 | 78.1% | 22.5% | 13.5% | 7.2% (active) | 11.5% | 34.5% | 95.2% | 112% | 67.5% | 34.3% | 19.9% | 53.4% | -15.2% (active) | -78% (active) | 37.6% | 18.6% | 27.6%
17 | CNC(=O)c1cc(Oc2ccc3nc(NC(=O)c4cc(N5CCOCC5)cc(C(F)(F)F)c4)sc3c2)ccn1 | 70.7% | 83.1% | 87.8% | 92.3% | – | 82.2% | 67.3% | 65.5% | 27.1% | 51.6% | 65.5% | 97.1% | 64.8% | 97.9% | 79.2% | 80.2% | 99.6%
